Assay results reported in PubChem BioAssay AID1619 (SRMLSC, 2009).
Several values for one entry are separate records, joined by “and”; a condition that tells them apart may be missing. Equal entries are not always repeated. Hit rate of the full screen: of about 220,000 compounds, about 830 (0.38%) were called active.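 The calls were made as follows: active = compound inhibiting the enzyme by more than half at any dose during confirmatory dose-response retesting; inconclusive = strong single-dose inhibitors picked by rank but not retested; inactive = the rest.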 A selection follows. Potency and affinity values are given separately.

Target: Leucine aminopeptidase (Plasmodium falciparum (isolate 3D7)) (UniProt Q8IL11)
Sequence (Q8IL11 whole entry, looked up): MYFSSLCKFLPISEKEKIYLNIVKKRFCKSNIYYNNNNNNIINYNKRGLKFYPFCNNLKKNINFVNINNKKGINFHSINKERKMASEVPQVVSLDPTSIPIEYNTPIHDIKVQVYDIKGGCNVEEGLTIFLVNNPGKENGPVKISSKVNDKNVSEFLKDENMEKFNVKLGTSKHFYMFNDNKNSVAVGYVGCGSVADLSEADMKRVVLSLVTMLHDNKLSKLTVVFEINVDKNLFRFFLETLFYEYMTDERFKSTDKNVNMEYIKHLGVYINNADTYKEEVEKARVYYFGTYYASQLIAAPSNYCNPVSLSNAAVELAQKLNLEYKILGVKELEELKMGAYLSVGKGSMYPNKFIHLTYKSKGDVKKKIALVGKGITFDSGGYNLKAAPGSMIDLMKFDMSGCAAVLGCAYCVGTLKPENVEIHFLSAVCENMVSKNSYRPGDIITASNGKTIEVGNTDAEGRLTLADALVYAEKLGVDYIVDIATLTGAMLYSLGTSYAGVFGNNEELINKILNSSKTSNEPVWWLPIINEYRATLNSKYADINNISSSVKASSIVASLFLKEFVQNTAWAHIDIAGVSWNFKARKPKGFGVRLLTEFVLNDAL
Experiment: P. falciparum M17LAP inhibitors, primary screen, biochemical, fluorogenic H-Leu-NHMec substrate, 1536-well (AID 1619);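 also: plate controls were full reaction with DMSO carrier for no effect and no enzyme background for full effect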
Conditions: recombinant M17LAP, H-Leu-NHMec fluorogenic kinetic assay; at 30 µM; hits give high values

inhibition, inactive:
Cn1ncc([N+](=O)[O-])c1C(=O)Nc1nc2ccccc2n1CCN1CCCCC1 48.4%
Cc1ccc(NC(=O)COC(=O)Cc2ccsc2)cc1S(=O)(=O)N(C)C 3.8%
CCOC(=O)c1cc(=O)n2nc(-c3ccc(C)cc3)nc2s1 10.8%
CCOC(=O)c1ccc(NC(=O)Cn2nnc(-c3ccccc3F)n2)cc1 -13.6%
CC(C)Cn1c(N)c(C(=O)COC(=O)c2cc(F)cc(F)c2)c(=O)n(C)c1=O 3.99%
CCOc1ccc(C2/C(=C(\O)c3ccc(OC)c(OC)c3)C(=O)C(=O)N2c2cc(C)on2)cc1OC (centres undefined) 25.9%
C=CCn1c(-c2cccc(OCC)c2)n[nH]c1=S -4.71%
CCOc1cccc(-c2cc(C(=O)NN)[nH]n2)c1 3.47%
Cc1ccc(C(=O)NC2CCCCNC2=O)cc1C (centres undefined) 4.43%
Cc1ccc(Cl)cc1NC(=O)N(C)CCO -0.32%
O=Cc1cn(CC(=O)N2CCOCC2)c2ccccc12 13.4%
O=C(O)Cn1cc(/C=C2/SC(=O)N(CC(=O)N3CCCCCC3)C2=O)c2ccccc21 36.6%
O=C(O)Cn1cc(C(=S)N2CCOCC2)c2ccccc21 4.61%
O=C(Cn1cc(C(=S)N2CCOCC2)c2ccccc21)N1CCOCC1 1.74%
O=C(NCc1ccccc1C(F)(F)F)C1CC(c2ccc(C(F)(F)F)cc2)=NO1 (centres undefined) -1.15%
Cc1ccc(CNC(=O)c2ccc3c(=O)n4c(-c5ccc(C)cc5)csc4nc3c2)cc1 4.76%
COC(=O)c1c(C)[nH]c(C(=O)NCc2ccco2)c1C -0.45%
CCC(=O)N(Cc1cc(=O)[nH]c2ccccc12)c1cccc(C)c1 -6.5%
Cc1ccc(-c2cc3nc(-c4ccccc4)cc(N4CCOCC4)n3n2)cc1 -15.5%
O=c1[nH]c(-c2ccc(Cl)cc2)cs1 -0.58%
CC(C)Cc1ccc(-c2cc(=O)[nH][nH]2)cc1 3.83%
O=c1cc(-c2ccc(C3CCCCC3)cc2)[nH][nH]1 1.14%
O=c1cc(-c2ccc(Br)cc2)[nH][nH]1 6.69%
O=c1c(OC2OC(CO)C(O)C(O)C2O)c(-c2ccc(O)c(O)c2)oc2cc(O)cc(O)c12 (centres undefined) 31%
O=c1c(O[C@@H]2O[C@H](CO)[C@H](O)[C@H](O)[C@H]2O)c(-c2ccc(O)c(O)c2)oc2cc(O)cc(O)c12 -6.93%
O=C(c1ccc(Br)cc1)N(C1=NCCCCS1)c1ccccc1 -5.89%
CC(Oc1ccc(NC(=O)c2ccco2)cc1)C(=O)N1c2ccccc2CC1C (centres undefined) -7.91%
CCOC(=O)c1c(N)c2cc([N+](=O)[O-])cnc2n1C -0.26%
O=C(CSc1nnc(-c2ccc(S(=O)(=O)N3CCCC3)cc2)o1)NCC1CCCO1 (centres undefined) -1.86%
O=C(NCC1CCCO1)c1ccc(NS(=O)(=O)c2ccccc2)cc1 (centres undefined) -3.12%
COC(=O)CSc1nnc(-c2ccc(NS(=O)(=O)c3ccccc3)cc2)o1 55.1%
CCc1nnc(NC(=O)CSc2nnc(-c3ccco3)o2)s1 4.71%
Cc1cc(NC(=O)Nc2ccc(C)c(C)c2)no1 1.89%
O=C1c2cccc3c([N+](=O)[O-])ccc(c23)C(=O)N1CCc1ccccn1 3.49%
Cc1cccc(OCCOC(=O)C2CCN(S(=O)(=O)c3cccs3)CC2)c1 -6.82%
COc1ccc(C(C)NC(=O)c2cccc([N+](=O)[O-])c2)cc1OC (centres undefined) 1.09%
COc1ccc(NC(=S)N/C(=N/S(=O)(=O)c2ccc(C)cc2)c2ccccc2)cc1 -2.37%
OC1(c2ccccc2)CCN(Cc2ccccc2)CC1 11.4%
CCOC(=O)c1cn(Cc2ccccc2)nn1 -4.7%
Cc1ccc(-n2cc(CN3CCN(C(=O)c4ncn[nH]4)CC3)c(-c3ccc(F)cc3)n2)cc1 5.18%
CCCOc1ccc(N2C(=O)CC(SCc3nc4ccccc4[nH]3)C2=O)cc1 (centres undefined) 9.24%
COC(=O)c1ccc(N2C(=O)CC(SCCN)C2=O)cc1 (centres undefined) 6.69%
CCCOc1ccc(N2C(=O)CC(SCCc3nc4ccccc4[nH]3)C2=O)cc1 (centres undefined) 0.77%
CCOc1ccc(N2C(=O)CC(SCC(=O)O)C2=O)cc1 (centres undefined) 11.6%
O=c1[nH]c2cccnc2n1-c1cccc([N+](=O)[O-])c1 -2.76%
Fc1ccc(OCc2nc(-c3cccs3)no2)cc1 -5.15%
O=C(Cn1cnc2c(cnn2-c2ccc(Cl)cc2)c1=O)NCC1CCCO1 (centres undefined) 8.72%
COc1ccc(C2CC(=O)C=C(NCc3ccc4c(c3)OCO4)C2)cc1 (centres undefined) 8.48%
CCN(CC)c1nc(C)c(C(C)=O)cc1C#N 3.26%
COc1ccccc1N1CCN(S(=O)(=O)Cc2ccccc2Cl)CC1 3.75%
COc1ccc(NC(=O)C(c2ccc(C)cc2)N(C)C(=O)c2cnccn2)cc1 (centres undefined) 1.36%
C/C(=N\NC(=O)CCc1c(C)n[nH]c1C)c1ccc([N+](=O)[O-])cc1 6.88%
C/C(=N\NC(=O)CC1N=C(Cc2ccccc2)NNC1=O)c1ccccc1 (centres undefined) 1.8%
C/C(=N/NC(=O)CC(=O)N/N=C(\C)c1ccc([N+](=O)[O-])cc1)c1ccc([N+](=O)[O-])cc1 9.49%
C/C(=N\NC(=O)CNc1ccccc1)c1ccccc1 -12.8%
Cc1ccc(S(=O)(=O)/N=C(\N)Nc2nc(C)c3cc(C)c(C)cc3n2)cc1 6.15%
O=C(CCSc1ccccc1)Nc1ccc(OCc2ccccc2)cc1 3.34%
COc1ccc(-c2nnc(SCC(=O)N/N=C/c3ccccc3C(=O)O)n2-c2ccccc2)cc1 -3.16%
COC(=O)c1ccc(COc2ccc(/C=C(\C#N)c3nc4ccccc4[nH]3)cc2OC)o1 -3.19%
COc1cc(/C=C(/C#N)c2ccc(F)cc2)ccc1OCc1ccc(C(=O)O)o1 34.9%
COc1cc(/C=C(/C#N)c2nc3ccccc3[nH]2)ccc1OCc1ccc(C(=O)O)o1 -33.5%
N#C/C(=C/c1ccc(OCc2ccc(C(=O)O)cc2)c(Br)c1)c1cccc(F)c1 7.71%
COc1ccc(NC(=O)Cc2c(F)cccc2Cl)c(OC)c1 -1.9%
COc1ccc(NC(=O)COC(=O)Cc2c(F)cccc2Cl)cc1 5.4%
COC(=O)CSc1nc(NC#N)nc(NC(C)(C)C)n1 4.9%
COc1ccc(-c2cc(C)nc(SCc3cccc(C(=O)O)c3)n2)cc1 38.6%
Cc1ccc(C(=O)Nc2nc(=O)n(C(=O)c3ccccc3C)s2)cc1 31.9%
Cn1sc(NC(=O)c2ccc(Cl)cc2)nc1=O 0.57%
Cn1sc(NC(=O)c2ccccc2Cl)nc1=O -13.2%
Cc1ccc(C(=O)Nc2nc(=O)[nH]s2)cc1 -1.57% and 13.4%
Cc1ccc(C(=O)Nc2nc(=O)n(C)s2)cc1 4.51%
Cn1sc(NC(=O)c2cccc(Cl)c2)nc1=O 12.3%
O=C(Nc1nc2ccccc2s1)c1ccccc1 0.27%
O=C(Nc1nc(=O)n(C(=O)c2cccc(C(F)(F)F)c2)s1)c1ccccc1 22.5%
CCN(CC)CCCN1C(=O)CSC1c1ccc2c(c1)OCO2 (centres undefined) 20.1%
O=C(NNC(=O)c1ccc(Br)o1)c1ccc(NC(=O)c2ccccc2)cc1 -6.75%
COCCCN(C(=S)NC(=O)c1ccc(C(C)(C)C)cc1)c1c(N)n(Cc2ccccc2)c(=O)[nH]c1=O 16.9%
Cc1ccc(C)c(Cn2c(=O)n(CCCC(=O)NCc3ccco3)c(=O)c3ccccc32)c1 10%
Cc1csc2nc(CCNS(=O)(=O)c3cccs3)cn12 -4.9%
O=C(NCc1ccccc1)C1=C[C@@H](c2ccc(Br)cc2)C[C@@H](OCc2ccc(CO)cc2)O1 7.8%
CCCc1[nH]nc2c1C(c1cn[nH]c1-c1ccc(F)cc1)C(C#N)=C(N)O2 (centres undefined) 29.9%
C=CCN(c1ccccc1)S(=O)(=O)c1cc(C(=O)NC2=NCCS2)ccc1Cl -0.31%
CC(C)Oc1cccc(C(=O)C2CCCN(Cc3cccn3-c3cccnc3)C2)c1 (centres undefined) 4.62%
O=C(COc1ccc(Br)cc1)Nc1nnc(-c2cccnc2)s1 -6.24%
Cc1ccc(C(=O)/C=C/c2c[nH]c3ccccc23)cc1 5.88%
COCCCNC(=O)c1ccccc1NS(C)(=O)=O -1.32%
CCOC(=O)C1CCN(S(=O)(=O)c2cnc[nH]2)CC1 3.88%
CC1CN(C(=S)c2cccc([N+](=O)[O-])c2)CC(C)O1 (centres undefined) 4.78%
Cc1nc2ccccc2n1C(=O)c1ccccc1[N+](=O)[O-] 7.68%
CCn1c(SCC(=O)Nc2cccc(C)n2)nnc1-c1ccco1 4.98%
Cc1ccccc1S(=O)(=O)Nc1nc2ccccc2nc1N1CCOCC1 16.6%
CC1=C(C(N)=O)C(c2ccccc2)n2nc(-c3cccs3)nc2N1 (centres undefined) -4.69%
Cc1cc(NC(=O)CSc2nnc(CNc3cccc(C(F)(F)F)c3)n2Cc2ccco2)no1 7.47%
O=C(CSc1nnc(CNc2cccc(C(F)(F)F)c2)n1Cc1ccco1)NCc1ccco1 7.9%
